Measured values from the supplement of paper PMC11732987, “Enantioselective OTUD7B fragment discovery through chemoproteomics screening and high-throughput optimisation” (Communications Chemistry, 2025).

Key:
Assay in all cases: log2 ratio of Biotin-Ahx-Ub-VS probe labelling (fragment/DMSO); higher = less target engagement (more negative = stronger competition), active = hit call of the paper (q ≤ 0.05, log2 ratio ≤ -1)
Conditions in all cases: compound concentration: 200 uM; treatment time: 3 h
USP34 = USP34 (UniProt Q70CQ2)
Outline: (§1)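 HEK293T lysate in Tris/CHAPS/IGEPAL buffer with protease inhibitors (495 µg per sample) was given fragment at 200 µM or vehicle for 3 h, in triplicate. It then received Biotin-Ahx-Ub-VS at 0.5 µM final for 1 h. Labelled DUBs were NeutrAvidin-enriched, digested with LysC and trypsin, and run by diaPASEF LC-MS/MS. Values are average log2 fragment/vehicle ratios by unpaired t-test on global-median-normalised Spectronaut quantities of proteins with ≥2 unique peptides.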

USP36 = target: T1, USP36 (UniProt Q9P275)
T1 sequence (whole entry): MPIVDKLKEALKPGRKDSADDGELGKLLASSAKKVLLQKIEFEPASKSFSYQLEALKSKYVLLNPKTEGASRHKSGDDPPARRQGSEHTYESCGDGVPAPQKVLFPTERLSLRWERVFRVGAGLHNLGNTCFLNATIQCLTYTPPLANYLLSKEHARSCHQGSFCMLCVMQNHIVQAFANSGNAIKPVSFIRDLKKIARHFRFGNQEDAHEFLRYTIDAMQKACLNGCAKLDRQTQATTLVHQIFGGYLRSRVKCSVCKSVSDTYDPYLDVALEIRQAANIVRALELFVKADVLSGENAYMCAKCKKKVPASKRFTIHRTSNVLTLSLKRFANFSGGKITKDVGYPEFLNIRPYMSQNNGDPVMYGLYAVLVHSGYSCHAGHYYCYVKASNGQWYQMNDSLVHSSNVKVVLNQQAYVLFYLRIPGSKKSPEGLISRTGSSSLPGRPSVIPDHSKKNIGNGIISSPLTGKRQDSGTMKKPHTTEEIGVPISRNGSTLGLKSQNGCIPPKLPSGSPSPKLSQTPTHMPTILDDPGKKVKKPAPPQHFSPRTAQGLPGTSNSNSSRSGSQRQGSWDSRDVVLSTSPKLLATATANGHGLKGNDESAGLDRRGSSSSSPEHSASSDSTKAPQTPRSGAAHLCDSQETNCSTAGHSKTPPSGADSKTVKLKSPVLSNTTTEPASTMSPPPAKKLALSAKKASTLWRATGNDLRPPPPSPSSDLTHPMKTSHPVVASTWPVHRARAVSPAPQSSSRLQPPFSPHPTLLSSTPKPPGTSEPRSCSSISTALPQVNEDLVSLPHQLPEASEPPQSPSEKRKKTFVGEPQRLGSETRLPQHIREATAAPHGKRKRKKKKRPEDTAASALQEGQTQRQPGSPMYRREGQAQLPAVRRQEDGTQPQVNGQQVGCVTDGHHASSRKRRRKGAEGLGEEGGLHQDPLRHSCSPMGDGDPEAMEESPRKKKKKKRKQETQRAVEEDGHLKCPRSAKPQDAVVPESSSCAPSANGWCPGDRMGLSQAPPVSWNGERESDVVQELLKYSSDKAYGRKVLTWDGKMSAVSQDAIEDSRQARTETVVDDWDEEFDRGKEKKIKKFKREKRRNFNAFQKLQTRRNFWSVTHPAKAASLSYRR
Outline: as §1

USP38 = target: T2, USP38 (UniProt Q8NB14)
T2 sequence (whole entry): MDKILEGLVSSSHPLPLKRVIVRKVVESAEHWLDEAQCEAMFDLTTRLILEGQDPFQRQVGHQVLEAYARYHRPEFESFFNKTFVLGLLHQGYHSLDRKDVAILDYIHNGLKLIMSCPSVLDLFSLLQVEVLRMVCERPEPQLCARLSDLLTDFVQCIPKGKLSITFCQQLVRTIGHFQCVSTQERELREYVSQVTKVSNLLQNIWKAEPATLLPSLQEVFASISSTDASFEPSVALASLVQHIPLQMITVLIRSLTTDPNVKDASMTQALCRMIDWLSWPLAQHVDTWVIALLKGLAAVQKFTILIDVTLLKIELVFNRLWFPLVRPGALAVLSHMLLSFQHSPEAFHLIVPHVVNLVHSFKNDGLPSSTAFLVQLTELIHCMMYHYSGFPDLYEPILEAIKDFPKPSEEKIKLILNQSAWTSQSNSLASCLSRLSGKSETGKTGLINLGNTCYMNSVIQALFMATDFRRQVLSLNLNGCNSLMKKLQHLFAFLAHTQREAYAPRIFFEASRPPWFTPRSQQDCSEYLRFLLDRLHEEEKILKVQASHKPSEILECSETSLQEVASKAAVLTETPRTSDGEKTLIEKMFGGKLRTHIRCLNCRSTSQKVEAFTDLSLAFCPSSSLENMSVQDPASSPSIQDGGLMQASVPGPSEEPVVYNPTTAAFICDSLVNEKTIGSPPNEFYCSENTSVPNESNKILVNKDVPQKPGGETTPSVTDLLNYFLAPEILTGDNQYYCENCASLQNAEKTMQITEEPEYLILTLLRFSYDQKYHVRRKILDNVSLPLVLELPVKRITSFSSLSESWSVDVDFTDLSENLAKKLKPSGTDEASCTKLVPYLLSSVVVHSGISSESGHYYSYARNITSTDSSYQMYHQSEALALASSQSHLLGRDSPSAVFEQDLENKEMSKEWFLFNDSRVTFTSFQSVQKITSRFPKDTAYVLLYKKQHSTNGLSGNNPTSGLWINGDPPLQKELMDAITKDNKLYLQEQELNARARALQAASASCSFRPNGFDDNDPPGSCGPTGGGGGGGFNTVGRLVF
Outline: as §1

USP39 = target: T3, USP39 (UniProt Q53GS9)
T3 sequence (whole entry): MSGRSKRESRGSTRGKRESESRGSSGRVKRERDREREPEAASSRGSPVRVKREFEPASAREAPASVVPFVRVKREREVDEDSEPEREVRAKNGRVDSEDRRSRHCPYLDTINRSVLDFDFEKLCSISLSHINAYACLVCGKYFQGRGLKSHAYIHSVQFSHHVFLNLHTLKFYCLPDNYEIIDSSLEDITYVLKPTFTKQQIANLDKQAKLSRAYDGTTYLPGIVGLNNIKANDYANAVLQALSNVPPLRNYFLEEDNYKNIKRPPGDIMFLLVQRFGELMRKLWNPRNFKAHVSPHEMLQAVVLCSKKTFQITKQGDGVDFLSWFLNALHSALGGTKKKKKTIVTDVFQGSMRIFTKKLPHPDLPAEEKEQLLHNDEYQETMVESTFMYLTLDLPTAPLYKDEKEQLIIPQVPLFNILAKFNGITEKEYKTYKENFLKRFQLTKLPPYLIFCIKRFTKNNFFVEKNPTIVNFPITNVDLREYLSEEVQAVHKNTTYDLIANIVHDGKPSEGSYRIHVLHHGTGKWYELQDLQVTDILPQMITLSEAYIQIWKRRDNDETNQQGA
Outline: as §1

USP4 = target: T4, USP4 (UniProt Q13107)
T4 sequence (whole entry): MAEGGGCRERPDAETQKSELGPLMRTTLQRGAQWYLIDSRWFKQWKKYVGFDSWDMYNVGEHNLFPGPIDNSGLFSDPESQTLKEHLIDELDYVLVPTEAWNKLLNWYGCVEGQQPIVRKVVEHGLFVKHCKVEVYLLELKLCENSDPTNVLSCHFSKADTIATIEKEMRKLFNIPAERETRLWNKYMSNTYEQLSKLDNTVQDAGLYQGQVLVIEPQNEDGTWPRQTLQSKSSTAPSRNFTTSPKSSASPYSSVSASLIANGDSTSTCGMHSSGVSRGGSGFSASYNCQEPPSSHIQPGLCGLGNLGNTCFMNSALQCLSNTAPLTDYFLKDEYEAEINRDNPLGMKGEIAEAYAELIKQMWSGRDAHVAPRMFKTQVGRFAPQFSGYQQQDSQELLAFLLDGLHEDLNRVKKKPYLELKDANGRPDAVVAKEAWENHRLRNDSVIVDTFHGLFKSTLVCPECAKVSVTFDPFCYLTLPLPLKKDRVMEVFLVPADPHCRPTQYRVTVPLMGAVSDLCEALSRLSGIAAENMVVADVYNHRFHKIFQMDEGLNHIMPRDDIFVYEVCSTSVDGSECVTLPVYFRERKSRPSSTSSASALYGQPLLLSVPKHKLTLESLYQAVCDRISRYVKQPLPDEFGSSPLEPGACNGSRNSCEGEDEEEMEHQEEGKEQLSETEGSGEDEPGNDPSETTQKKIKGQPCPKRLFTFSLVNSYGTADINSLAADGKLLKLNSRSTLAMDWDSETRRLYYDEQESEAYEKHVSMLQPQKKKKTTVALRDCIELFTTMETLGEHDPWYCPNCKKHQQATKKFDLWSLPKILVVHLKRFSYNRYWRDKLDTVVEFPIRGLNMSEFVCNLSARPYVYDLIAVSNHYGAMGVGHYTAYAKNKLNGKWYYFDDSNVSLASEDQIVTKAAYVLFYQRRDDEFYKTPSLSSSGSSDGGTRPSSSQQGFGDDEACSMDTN
Outline: as §1

Measured: log2 ratio of Biotin-Ahx-Ub-VS probe labelling

USP34, sequence (Q70CQ2 whole entry, the tested form may be a part): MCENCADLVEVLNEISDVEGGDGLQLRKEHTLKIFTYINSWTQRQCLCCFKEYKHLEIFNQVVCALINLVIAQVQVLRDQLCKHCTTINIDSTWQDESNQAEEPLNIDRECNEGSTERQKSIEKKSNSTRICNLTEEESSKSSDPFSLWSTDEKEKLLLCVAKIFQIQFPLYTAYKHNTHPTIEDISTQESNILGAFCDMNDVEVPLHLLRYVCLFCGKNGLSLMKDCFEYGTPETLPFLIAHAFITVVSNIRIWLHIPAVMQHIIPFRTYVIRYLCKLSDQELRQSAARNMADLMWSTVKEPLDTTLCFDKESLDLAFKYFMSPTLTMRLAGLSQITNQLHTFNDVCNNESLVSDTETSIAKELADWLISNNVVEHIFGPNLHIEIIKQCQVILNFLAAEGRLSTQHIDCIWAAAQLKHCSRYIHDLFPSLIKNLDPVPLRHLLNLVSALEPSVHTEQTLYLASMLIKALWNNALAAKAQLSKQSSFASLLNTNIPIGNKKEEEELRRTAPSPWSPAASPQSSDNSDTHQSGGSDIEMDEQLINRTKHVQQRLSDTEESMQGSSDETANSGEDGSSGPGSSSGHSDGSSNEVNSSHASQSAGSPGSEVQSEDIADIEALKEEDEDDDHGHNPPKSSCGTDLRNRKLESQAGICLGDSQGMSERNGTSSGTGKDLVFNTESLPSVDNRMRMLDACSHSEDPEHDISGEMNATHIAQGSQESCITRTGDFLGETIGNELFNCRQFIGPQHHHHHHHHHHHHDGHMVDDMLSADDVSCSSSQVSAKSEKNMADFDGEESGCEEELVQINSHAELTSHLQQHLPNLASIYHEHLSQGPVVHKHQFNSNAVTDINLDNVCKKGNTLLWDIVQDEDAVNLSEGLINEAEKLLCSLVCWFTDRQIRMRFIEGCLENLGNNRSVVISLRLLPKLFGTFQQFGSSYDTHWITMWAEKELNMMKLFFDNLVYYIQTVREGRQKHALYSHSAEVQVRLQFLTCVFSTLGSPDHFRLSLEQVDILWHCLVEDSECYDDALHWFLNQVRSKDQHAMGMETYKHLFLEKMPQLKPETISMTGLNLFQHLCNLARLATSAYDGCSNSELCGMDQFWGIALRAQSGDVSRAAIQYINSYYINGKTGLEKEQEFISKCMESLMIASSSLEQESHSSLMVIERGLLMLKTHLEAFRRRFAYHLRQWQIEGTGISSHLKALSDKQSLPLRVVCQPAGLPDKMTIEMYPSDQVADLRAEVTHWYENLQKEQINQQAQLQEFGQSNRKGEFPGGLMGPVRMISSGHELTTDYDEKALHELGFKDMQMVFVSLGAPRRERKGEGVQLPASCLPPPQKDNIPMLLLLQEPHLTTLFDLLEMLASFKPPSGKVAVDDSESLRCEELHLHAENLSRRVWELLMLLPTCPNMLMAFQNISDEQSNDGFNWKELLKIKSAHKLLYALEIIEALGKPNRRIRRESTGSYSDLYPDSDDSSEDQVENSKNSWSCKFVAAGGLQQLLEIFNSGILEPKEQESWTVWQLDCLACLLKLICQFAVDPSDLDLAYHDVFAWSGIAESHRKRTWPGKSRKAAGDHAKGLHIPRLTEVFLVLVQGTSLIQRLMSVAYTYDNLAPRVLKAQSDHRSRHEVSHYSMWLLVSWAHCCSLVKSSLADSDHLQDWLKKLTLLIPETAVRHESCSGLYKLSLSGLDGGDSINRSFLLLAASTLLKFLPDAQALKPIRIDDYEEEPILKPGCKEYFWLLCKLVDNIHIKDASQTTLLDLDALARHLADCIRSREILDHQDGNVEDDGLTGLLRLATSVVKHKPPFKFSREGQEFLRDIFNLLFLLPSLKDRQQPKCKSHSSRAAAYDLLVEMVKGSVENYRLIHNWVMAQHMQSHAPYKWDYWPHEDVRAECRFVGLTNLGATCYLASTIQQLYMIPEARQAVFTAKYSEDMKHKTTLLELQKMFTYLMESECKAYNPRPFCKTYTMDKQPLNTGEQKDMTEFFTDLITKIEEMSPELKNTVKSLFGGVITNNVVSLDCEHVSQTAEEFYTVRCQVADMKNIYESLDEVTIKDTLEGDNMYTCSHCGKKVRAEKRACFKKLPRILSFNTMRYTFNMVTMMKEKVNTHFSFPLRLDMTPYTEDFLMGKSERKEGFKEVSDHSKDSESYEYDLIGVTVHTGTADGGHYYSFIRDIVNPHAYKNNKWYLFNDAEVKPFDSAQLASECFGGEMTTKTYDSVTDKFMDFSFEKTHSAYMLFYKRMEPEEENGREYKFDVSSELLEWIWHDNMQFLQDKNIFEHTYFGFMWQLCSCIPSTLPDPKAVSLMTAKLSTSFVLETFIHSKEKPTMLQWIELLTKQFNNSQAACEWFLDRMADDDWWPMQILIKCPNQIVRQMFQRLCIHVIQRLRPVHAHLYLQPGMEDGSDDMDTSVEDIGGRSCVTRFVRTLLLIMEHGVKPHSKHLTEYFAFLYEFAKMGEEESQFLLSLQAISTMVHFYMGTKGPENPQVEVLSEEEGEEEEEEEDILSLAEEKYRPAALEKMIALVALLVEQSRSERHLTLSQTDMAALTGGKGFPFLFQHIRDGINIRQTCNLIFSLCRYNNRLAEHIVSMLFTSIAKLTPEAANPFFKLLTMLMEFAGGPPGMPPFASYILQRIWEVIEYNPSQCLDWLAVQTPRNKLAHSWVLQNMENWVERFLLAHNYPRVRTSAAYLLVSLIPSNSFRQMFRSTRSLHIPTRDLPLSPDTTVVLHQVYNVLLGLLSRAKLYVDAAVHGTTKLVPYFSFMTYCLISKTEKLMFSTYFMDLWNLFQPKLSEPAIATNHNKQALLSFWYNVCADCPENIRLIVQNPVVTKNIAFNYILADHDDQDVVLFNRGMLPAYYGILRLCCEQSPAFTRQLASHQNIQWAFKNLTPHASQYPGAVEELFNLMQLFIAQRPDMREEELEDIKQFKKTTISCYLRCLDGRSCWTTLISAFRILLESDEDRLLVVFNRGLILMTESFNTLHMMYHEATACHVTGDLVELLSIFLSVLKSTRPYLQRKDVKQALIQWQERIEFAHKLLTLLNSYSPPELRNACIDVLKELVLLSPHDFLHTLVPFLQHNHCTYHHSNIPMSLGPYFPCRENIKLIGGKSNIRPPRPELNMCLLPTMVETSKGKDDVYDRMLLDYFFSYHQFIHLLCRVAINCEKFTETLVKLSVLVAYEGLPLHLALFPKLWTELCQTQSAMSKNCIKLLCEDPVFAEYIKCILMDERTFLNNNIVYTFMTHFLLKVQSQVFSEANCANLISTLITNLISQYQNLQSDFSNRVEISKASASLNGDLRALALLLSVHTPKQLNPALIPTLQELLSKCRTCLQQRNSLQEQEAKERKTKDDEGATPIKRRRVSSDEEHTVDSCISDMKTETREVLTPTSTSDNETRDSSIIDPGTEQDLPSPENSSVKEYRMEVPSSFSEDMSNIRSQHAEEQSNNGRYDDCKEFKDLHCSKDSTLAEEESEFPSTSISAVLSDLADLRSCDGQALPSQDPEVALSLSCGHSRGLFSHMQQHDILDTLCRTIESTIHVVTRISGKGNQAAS

Cl.O=C(CCl)N1CC(c2ccc(Br)cn2)C1
inactive: USP34 -0.16 | USP36 -0.222 | USP38 -0.0763 | USP39 -0.11 | USP4 -0.285
